Assay [1] is described as follows: qHTS assay to identify small molecule antagonists of the sonic hedgehog signaling (Shh) pathway (AID 1259369; calls by dose curve; note: nearly all actives have a fitted effect of over 45% in size; note: potency is the fitted concentration of half-maximal effect). In short, it runs like this: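 NIH/3T3 stable Gli1-Luc clone, 2,000 cells/well, 4hr settle; cpd + conditioned medium 24hr; Luc reagent 30min RT; luminescence.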
On the technique in general: Quantitative high-throughput screening tests each substance at several concentrations.

A short description of assay [2]: qHTS assay to identify small molecule agonists of the androgen receptor (AR) signaling pathway in the presence of an antagonist - cell viability counter screen (AID 1259379). Note: nearly all actives have a fitted effect of over 25% in size. Note: potency is the fitted concentration of half-maximal effect. In short, it runs like this: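 MDA-kb2 viability measured by CellTiter-Fluor fluorescence in the same wells as the luciferase signal; nilutamide 3.0uM final; 15-point compound titration; 16 hr at 37C.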

The nature of assay [3]: qHTS assay to identify small molecule agonists of the estrogen receptor beta (ER-beta) signaling pathway - cell viability counter screen (AID 1259380). Note: nearly all actives have a fitted effect of over 30% in size. Note: potency is the fitted concentration of half-maximal effect. The essentials:
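Measured: luminescence from CellTiter-Glo after 30 min at room temperature, added to wells already read for the LiveBLAzer FRET reporter (2 hr substrate); ER-beta-UAS-bla HEK293T cells had 16 hr compound treatment at 37C, 5% CO2.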

Assay [4] can be described thus: qHTS assay to identify small molecule antagonists of the estrogen receptor beta (ER-beta) signaling pathway - cell viability counter screen (AID 1259382). Note: nearly all actives have a fitted effect of over 55% in size. Note: potency is the fitted concentration of half-maximal effect. The essentials: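 Readout: luminescence, CellTiter-Glo, same wells as bla assay. System: ER-beta-UAS-bla GripTite HEK293T, 2% charcoal-stripped FBS. Exposure: compounds plus 1nM 17-beta-estradiol, 16 hr, 37C.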

Assay [5] addresses Estrogen receptor (Homo sapiens) (UniProt P03372). Briefly: qHTS assay to identify small molecule agonists of the estrogen receptor alpha (ER-alpha) signaling pathway in the presence of an antagonist (AID 1259383; calls by dose curve; note: top concentration of the series differs between compounds; nearly all actives have a fitted effect of over 15% in size). The essentials: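 Quantitative HTS confirmation: compounds titrated at 15 concentrations onto estrogen-deprived VM7Luc4E2 cells carrying a four-ERE luciferase construct, with ICI-182,780 present at 10.0nM final. Signal is luminescence after 22hr exposure.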

Assay [6] concerns the target Thyrotropin receptor (Homo sapiens) (UniProt P16473). Description: qHTS assay to identify small molecule antagonists of the thyroid stimulating hormone receptor (TSHR) signaling pathway (AID 1259385; calls by dose curve; note: nearly all actives have a fitted effect of over 20% in size; note: potency is the fitted concentration of half-maximal effect). The essentials: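 TSHR-HEK293 cells were plated and held 18 h at 37C/5% CO2, then given compound plus Ro20-1724 and stimulated with TSH at 1.5 ng/mL final. After 30 min at room temperature, cAMP was detected with cAMP-d2/anti-cAMP-cryptate (1 h) by fluorescence.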

Assay [7] in a line: qHTS assay to identify small molecule agonists of the estrogen receptor alpha (ER-alpha) signaling pathway in the presence of an antagonist - cell viability counter screen (AID 1259386).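 Note: cells exposed to compounds for 22 h at 37 °C before the viability read; nearly all actives have a fitted effect of over 30% in size.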 Note: potency is the fitted concentration of half-maximal effect. In short, it runs like this:
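The test measures whether compounds kill ER-alpha reporter cells (VM7Luc4E2) under antagonist co-treatment (ICI-182,780, 10.0nM). Fluorescence from CellTiter-Fluor is read after a 22hr exposure.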

Assay [8] addresses Progesterone receptor (Homo sapiens) (UniProt P06401). Briefly: qHTS assay to identify small molecule agonists of the progesterone receptor (PR) signaling pathway (AID 1346784; calls by dose curve; note: nearly all actives have a fitted effect of over 30% in size). In short, it runs like this:
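Compounds were tested for PR agonism in HEK 293T cells bearing a beta-lactamase gene under UAS control. Treatment lasted 16 hr at 37C; signal came from fluorescence of a FRET substrate.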

Assay [9] is described as follows: qHTS assay to identify small molecule antagonists of the TGF-beta/Smad signaling pathway - cell viability counter screen (AID 1346824). Note: nearly all actives have a fitted effect of over 50% in size. Note: potency is the fitted concentration of half-maximal effect. In short, it runs like this:
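SBE-bla HEK 293T cells were plated overnight at 37 C, then given compounds in DMSO plus TGF-beta1 (added as 0.25 ng/mL solution) for 5 hr. After the bla read, CellTiter-Glo was added to the same wells and luminescence read after 30 min at room temperature.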

A short description of assay [10]: qHTS assay to identify small molecule agonists of the TGF-beta/Smad signaling pathway - cell viability counter screen (AID 1346829). Note: nearly all actives have a fitted effect of over 45% in size. Note: potency is the fitted concentration of half-maximal effect. The essentials: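 Same-well cytotoxicity: CellTiter-Glo added after the 2 hr room-temperature beta-lactamase substrate step, luminescence measured 30 min later; cells had 5 hr of compound at 37 C.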
The nature of assay [11]: qHTS assay to identify small molecule agonists of the TGF-beta/Smad signaling pathway (AID 1346859; active = well fitted activation curve with a large enough effect in the signal ratio in the repeat runs, not every such curve was filed as active; the % refers to the signal ratio; note: series mostly up to about 77 µM). The essentials:
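Each well held 4,000 SBE-bla HEK 293T cells incubated overnight before compound addition; 5 hr later the cleavable FRET substrate went on for 2 hr at room temperature, and fluorescence was read at two emissions.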

Assay [12] has as its target Thyrotropin-releasing hormone receptor (Homo sapiens) (UniProt P34981). Description: qHTS assay to identify small molecule antagonists of the thyrotropin-releasing hormone receptor (TRHR) signaling pathway (AID 1346877; active = well fitted inhibition curve with a large enough effect in the repeat runs, not every such curve was filed as active; note: potency is the fitted concentration of half-maximal effect). The essentials: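 Overnight-plated (18 h, 37 °C) HEK293 cells expressing TRHR were dye-loaded 2 h, treated with compound, then stimulated with TRH at 1 nM final. Fluorescence intensity was captured every second for 3 min.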

Assay [13] has the same target. Description: qHTS assay to identify small molecule agonists of the thyrotropin-releasing hormone receptor (TRHR) signaling pathway (AID 1346891; calls by dose curve; note: series mostly up to about 58 µM). The essentials:
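Screening of agonists relied on calcium signalling in HEK293 cells expressing human TRHR: dye loading 2 h at 37 °C preceded compound addition and a 3-min fluorescence time course.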

For assay [14], the target named is Androgen receptor (Homo sapiens) (UniProt P10275). Description: qHTS assay to identify small molecule agonists of the androgen receptor (AR) signaling pathway in the presence of an antagonist (AID 1259381; calls by dose curve; note: nearly all actives have a fitted effect of over 15% in size; note: potency is the fitted concentration of half-maximal effect). The essentials:
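Luminescent ONE-Glo read, 30min at room temperature, follows 16hr compound exposure (15 concentrations) of MDA-kb2 cells at 37C, 0% CO2, with nilutamide added at 3.0uM final.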

Assay [15] can be described thus: qHTS assay to identify small molecule agonists or antagonists of the thyroid stimulating hormone receptor (TSHR) signaling pathway - wild type cell line counter screen (AID 1259384; calls by dose curve). The essentials: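 Wild-type HEK293 cells were plated 18 h at 37 C/5% CO2, pin-dosed with compound plus Ro20-1724 medium, held 30 min at room temperature, then given cAMP-d2 and anti-cAMP-cryptate; fluorescence was read after 1 h. Fifteen concentrations, triplicate.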

Assay [16] is described as follows: qHTS assay to identify small molecule antagonists of the progesterone receptor (PR) signaling pathway - cell viability counter screen (AID 1346798). Note: nearly all actives have a fitted effect of over 50% in size. Note: potency is the fitted concentration of half-maximal effect. In short, it runs like this:
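Following a 4 hr attachment, PR-UAS-bla HEK293T cells in charcoal-stripped FBS medium were exposed to compounds with R5020 for 16 hr; CellTiter-Glo was added and luminescence read after 30 min at room temperature.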

Assay [17] can be described thus: qHTS assay to identify small molecule agonists of the progesterone receptor (PR) signaling pathway - cell viability counter screen (AID 1346799; calls by dose curve; note: nearly all actives have a fitted effect of over 45% in size; note: potency is the fitted concentration of half-maximal effect). The essentials: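 Here, 3,000 PR-UAS-bla HEK293T cells per well were treated with compounds for 16 hr after a 6 hr preincubation at 37C and 5% CO2; cell viability is the CellTiter-Glo luminescence signal.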

Results filed as inconclusive are left out. Calls of active or inactive are those of the source. Unless noted, calls come from the whole dose curve; as a rule, active = well fitted curve in the direction sought with a large enough effect in the repeat runs; inconclusive = weak or mixed curves; inactive = no such curve, though single readings can be large; an effect the other way counts as inactive or inconclusive.

Thyrotropin receptor (Homo sapiens), sequence (P16473 whole entry, looked up): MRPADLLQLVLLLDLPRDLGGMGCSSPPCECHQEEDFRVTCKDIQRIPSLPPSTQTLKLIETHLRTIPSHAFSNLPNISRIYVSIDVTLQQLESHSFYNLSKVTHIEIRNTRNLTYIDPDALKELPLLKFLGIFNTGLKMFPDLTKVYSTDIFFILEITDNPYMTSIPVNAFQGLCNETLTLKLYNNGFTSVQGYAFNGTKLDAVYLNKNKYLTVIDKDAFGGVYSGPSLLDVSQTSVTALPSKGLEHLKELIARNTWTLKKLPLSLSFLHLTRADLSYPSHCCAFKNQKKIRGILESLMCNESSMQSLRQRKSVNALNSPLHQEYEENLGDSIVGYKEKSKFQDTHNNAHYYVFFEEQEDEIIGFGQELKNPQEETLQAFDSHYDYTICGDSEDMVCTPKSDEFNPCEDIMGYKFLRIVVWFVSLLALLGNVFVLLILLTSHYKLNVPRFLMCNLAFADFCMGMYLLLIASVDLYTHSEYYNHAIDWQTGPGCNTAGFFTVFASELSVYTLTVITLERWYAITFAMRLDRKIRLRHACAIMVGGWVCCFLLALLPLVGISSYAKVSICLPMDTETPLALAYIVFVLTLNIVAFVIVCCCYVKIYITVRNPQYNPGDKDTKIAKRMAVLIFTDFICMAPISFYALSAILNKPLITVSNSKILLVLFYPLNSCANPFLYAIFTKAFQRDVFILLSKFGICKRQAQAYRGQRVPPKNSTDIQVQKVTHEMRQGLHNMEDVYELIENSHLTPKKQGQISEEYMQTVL
Androgen receptor (Homo sapiens), sequence (P10275 whole entry, looked up): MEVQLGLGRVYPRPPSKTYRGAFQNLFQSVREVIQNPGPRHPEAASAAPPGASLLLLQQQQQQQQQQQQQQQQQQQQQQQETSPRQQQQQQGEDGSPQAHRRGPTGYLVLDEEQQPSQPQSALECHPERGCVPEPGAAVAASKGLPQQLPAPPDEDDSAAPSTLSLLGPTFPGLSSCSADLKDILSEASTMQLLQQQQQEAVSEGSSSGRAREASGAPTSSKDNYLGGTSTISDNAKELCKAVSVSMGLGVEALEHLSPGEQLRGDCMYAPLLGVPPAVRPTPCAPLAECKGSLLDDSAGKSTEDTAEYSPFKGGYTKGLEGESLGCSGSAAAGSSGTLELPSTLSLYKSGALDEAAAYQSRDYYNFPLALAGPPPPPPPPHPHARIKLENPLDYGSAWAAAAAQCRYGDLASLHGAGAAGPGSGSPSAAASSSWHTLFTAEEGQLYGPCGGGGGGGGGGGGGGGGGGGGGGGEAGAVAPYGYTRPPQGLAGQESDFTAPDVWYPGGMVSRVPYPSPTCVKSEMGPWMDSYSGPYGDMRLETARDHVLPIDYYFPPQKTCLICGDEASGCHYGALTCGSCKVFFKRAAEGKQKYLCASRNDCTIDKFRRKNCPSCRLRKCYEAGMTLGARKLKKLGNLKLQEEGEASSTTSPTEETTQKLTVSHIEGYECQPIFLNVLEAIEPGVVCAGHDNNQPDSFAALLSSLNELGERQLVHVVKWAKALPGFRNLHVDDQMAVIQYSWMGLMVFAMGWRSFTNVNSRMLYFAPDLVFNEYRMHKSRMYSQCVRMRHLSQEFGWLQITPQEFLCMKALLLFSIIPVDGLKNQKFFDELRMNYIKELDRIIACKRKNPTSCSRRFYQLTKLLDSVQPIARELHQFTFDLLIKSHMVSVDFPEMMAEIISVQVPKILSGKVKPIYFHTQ
Progesterone receptor (Homo sapiens), sequence (P06401 whole entry, looked up): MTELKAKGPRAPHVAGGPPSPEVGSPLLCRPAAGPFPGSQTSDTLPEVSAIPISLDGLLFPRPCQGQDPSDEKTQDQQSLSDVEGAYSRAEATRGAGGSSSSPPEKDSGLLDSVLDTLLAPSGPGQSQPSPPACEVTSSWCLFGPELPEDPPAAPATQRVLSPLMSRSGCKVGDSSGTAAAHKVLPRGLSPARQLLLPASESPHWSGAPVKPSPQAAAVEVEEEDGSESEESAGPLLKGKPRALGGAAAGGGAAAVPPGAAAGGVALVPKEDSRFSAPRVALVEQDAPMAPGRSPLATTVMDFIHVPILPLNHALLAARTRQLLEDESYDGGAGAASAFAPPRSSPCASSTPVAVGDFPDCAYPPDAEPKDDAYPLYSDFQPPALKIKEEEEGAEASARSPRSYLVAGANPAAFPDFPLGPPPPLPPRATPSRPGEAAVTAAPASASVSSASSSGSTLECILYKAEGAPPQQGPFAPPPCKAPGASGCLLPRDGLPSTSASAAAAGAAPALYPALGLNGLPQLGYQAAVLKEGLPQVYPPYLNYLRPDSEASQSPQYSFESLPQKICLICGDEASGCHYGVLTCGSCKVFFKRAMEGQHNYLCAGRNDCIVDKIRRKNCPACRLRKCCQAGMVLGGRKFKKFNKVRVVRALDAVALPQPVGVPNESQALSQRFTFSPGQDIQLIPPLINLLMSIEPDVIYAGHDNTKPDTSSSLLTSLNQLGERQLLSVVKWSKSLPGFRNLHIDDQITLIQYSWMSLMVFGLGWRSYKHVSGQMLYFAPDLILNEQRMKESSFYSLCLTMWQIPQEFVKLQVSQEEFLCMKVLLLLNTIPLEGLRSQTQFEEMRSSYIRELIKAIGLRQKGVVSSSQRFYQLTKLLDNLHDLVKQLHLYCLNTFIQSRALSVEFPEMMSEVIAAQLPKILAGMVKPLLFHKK
Estrogen receptor (Homo sapiens), sequence (P03372 whole entry, looked up): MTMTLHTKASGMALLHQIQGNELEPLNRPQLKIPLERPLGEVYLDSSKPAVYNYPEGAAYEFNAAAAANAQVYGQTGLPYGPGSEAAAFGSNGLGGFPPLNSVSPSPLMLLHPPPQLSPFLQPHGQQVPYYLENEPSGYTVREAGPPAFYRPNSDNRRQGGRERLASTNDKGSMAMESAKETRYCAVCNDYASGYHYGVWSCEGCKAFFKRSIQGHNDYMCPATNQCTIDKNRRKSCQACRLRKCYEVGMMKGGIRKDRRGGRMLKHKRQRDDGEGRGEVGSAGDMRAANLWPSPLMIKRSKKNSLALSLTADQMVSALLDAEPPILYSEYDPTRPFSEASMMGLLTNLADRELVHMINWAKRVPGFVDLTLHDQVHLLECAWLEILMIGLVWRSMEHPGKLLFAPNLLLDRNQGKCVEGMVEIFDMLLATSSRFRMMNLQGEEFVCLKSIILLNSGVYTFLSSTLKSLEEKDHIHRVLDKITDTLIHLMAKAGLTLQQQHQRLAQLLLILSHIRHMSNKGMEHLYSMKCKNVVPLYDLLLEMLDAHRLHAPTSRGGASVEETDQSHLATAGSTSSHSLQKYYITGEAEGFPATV
Thyrotropin-releasing hormone receptor (Homo sapiens), sequence (P34981 whole entry, looked up): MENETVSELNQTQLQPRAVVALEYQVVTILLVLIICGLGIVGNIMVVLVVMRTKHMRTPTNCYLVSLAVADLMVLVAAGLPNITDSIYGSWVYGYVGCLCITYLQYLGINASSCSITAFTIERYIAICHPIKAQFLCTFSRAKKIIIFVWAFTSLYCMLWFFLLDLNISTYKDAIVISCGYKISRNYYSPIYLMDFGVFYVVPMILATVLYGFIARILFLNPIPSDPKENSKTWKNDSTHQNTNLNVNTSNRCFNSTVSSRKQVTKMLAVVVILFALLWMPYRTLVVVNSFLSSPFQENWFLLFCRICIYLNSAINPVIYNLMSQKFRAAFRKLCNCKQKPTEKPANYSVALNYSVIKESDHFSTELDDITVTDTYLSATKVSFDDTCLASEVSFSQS

As for `ClC1=C(Cl)[C@]2(Cl)[C@H]3[C@H]([C@H]4C=C[C@H]3C4)[C@@]1(Cl)C2(Cl)Cl`, the Potency entry in assay [1], in assay [2], in assay [3], in assay [4], in [5] and in [6] was “inactive” throughout. Besides, the Potency result in assay [7], in assay [8], in assay [9], in assay [10], in assay [12] and in [13] was “inactive” throughout. Further, the outcome in assay [11] was inactive.
Regarding `C=CC(=O)OCC(COC(=O)C=C)(COC(=O)C=C)COC(=O)C=C`, the Potency is 6.86 µM (active) in [1]; 12.2 µM (active) in [2]; 7.7 µM (active) in assay [3]; 13.7 µM (active) in assay [7]; 17.2 µM (active) in assay [16]; 19.3 µM (active) in [17]. Also, in assay [10], the Potency is 49 µM (active). In addition, the Potency entry in assay [14], in [5], in assay [12] and in assay [13] was “inactive” each time. Further, in assay [15], the call was inactive.
In the case of `C[C@]12CC[C@H](O)C[C@H]1CC[C@@H]1[C@@H]2C[C@@H](O)[C@]2(C)[C@@H](C3=CC(=O)OC3)CC[C@]12O`, the Potency result in [1], in assay [2], in [7], in [8], in assay [12] and in [13] was “inactive” in each case. The Potency in assay [3] is 1.09 µM (active); in [14], 2.73 µM (active); in assay [4] it was 0.77 µM (active). Moreover, the molecule was classed as inactive in assay [15].
Take `Clc1ccc(-c2ccc(Cl)c(Cl)c2Cl)c(Cl)c1Cl`: the Potency entry in assay [1], in assay [2], in [4], in assay [5], in assay [7] and in [8] was “inactive” in each case. Besides, the Potency entry in [9], in assay [10], in [12] and in assay [13] was “inactive” throughout. The Potency in assay [3] is 58.2 µM (active); in assay [6], 58.2 µM (active); in [16], 23.2 µM (active); in assay [17] it was 41.2 µM (active). In assay [15], the molecule was classed as inactive.
With `COC12CC[C@@]3(C[C@@H]1C(C)(O)C(C)(C)C)[C@H]1Cc4ccc(O)c5c4[C@@]3(CCN1CC1CC1)[C@H]2O5` (some centres undefined), the Potency was 4.82 µM (active) in [1]; 60.7 µM (active) in assay [2]; 27.1 µM (active) in assay [3]; 54.1 µM (active) in assay [4]; 60.7 µM (active) in [7]; 43 µM (active) in [16]. In addition, the Potency was 48.6 µM (active) in assay [9] and 38.6 µM (active) in assay [10]. The Potency result in [5] and in assay [6] was “inactive” in each case. Also, the call in assay [15] and in assay [11] was inactive.
As to `O=C1C=CC(=O)c2ccccc21`, the Potency in assay [1] was 4.33 µM (active); in assay [2] it was 43.3 µM (active); in assay [3] it was 21.7 µM (active); in assay [7], 30.6 µM (active); in assay [9], 24.5 µM (active); in assay [10], 49 µM (active). Besides, the Potency in assay [12] is 21.3 µM (active). The Potency entry in assay [14], in [5], in assay [8], in assay [16], in assay [17] and in [13] was “inactive” throughout.
Regarding `CC(=[OH+])/C=C(/C)[O-].CC(=[OH+])/C=C(\C)[O-].CC(=[OH+])/C=C(\C)[O-].[Al]`, the Potency entry in [1], in assay [2], in [3], in [4], in assay [5] and in assay [7] was “inactive” in each case. Moreover, the Potency entry in assay [8] and in assay [9] was “inactive” in each case. Also, the outcome in [11] was inactive.

The values above are taken from PubChem BioAssay (Tox21).
